Source: PubChem (several laboratories)
Cav32 inh – inhibitors of human Cav3.2 T-type calcium channel | 4% of 100,000 active | B-score at 10 µM | Cav3.2-expressing cells, Fluo-4 calcium fluorescence FDSS; active compounds read low;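 active = single-dose well whose peak fluorescence ratio is a statistical outlier from its plate by either plate-standardised score or position-corrected B-score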
CYP2C19 inh – blocks human cytochrome P450 2C19; CYP2C19 Supersomes, luciferin-H EGE luminescence, 30 min; P33261; AID 778; 21% of 96,000 active; inhibition, % at 5 µM;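 active = CYP2C19 inhibition above a set limit at 5 µM in the primary screen, cut at about 50% in these data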;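 note: plate controls were negative control wells for no effect and 2.5 mM tranylcypromine positive control for full effect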
Target sequence (P33261 whole entry, looked up): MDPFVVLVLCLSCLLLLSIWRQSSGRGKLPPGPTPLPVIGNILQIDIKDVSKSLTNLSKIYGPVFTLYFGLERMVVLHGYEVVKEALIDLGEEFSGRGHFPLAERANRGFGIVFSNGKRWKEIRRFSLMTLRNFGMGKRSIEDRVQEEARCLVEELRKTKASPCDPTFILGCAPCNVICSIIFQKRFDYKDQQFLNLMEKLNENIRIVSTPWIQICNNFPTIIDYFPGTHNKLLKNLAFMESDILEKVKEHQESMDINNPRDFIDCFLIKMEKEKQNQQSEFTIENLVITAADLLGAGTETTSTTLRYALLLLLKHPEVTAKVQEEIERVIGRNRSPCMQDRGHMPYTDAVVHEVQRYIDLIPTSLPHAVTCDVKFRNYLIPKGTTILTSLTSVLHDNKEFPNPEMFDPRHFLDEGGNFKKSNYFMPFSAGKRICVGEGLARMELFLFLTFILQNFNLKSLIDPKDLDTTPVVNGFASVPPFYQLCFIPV
CYP2C19 activ – activators of human cytochrome P450 2C19; activation factor at 5 µM; P33261; recombinant CYP2C19, luciferin-H EGE luminescence; active compounds read high; 0 = fully inhibited enzyme, 1 = untreated enzyme; 96,000 tested, under 10 active;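 active = activation factor of at least 2 at 5 µM in the primary screen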;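 note: 0 = wells with 2.5 mM tranylcypromine and 1 = vehicle-only wells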
PTK2B oligo ant – blocks oligomerization of human Pyk2 in cells. z-score (the deposit names both 25 µM and 10 µM). Q293 cells, Pyk2 FERM NanoBiT luminescence; active compounds read low. 0.83% of 99,000 active. AID 1347419. Q14289;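 active = Z-score of -3 or lower, scaled per plate to the spread of control and sample wells; inactive = z-score above -3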;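 note: negative z-score means lost luminescence so less FERM oligomerization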
CYP2C9 inh – human CYP2C9 inhibition | P11712 | CYP2C9 Supersomes, luciferin-H conversion, luminescence | inhibition, % at 5 µM | 20% of 96,000 active | AID 777;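 active = blocking of liver enzyme CYP2C9 beyond about 50% at 5 µM, limit read from the data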
CYP2C9 act – CYP2C9 (human) activation. activation factor at 5 µM. recombinant CYP2C9, luciferin-H conversion, luminescence; active compounds read high; factor 1 = untreated enzyme, 0 = blocked. AID 1024. 1.4% of 96,000 active. P11712;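 active = activation factor of 2 or more for CYP2C9 at a 5 µM dose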;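 note: 0 = sulfaphenazole-blocked wells and 1 = vehicle-only wells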
* = called active by the depositor; / = no result shown. Sampled rows, rich in hits. Any-hit rate of the full collection: about 27%.

SMILES | Cav32 inh | CYP2C19 inh | CYP2C19 activ | PTK2B oligo ant | CYP2C9 inh | CYP2C9 act
CCOC(=O)N1CCC(n2c(=S)[nH]c3cc(OC)c(OC)cc3c2=O)CC1 | 0.706 | 3.0 | 1 | -0.95 | 12.2 | 0.9
Cc1c(NC(=O)c2ccc3c(c2)OCO3)cccc1-c1nc2ccccc2o1 | -0.544 | 49.8 | 0.5 | -0.51 | 68.7* | 0.3
COC(=O)C1=C(N)Oc2cc(C)[nH]c(=O)c2C1c1ccncc1 (centres undefined) | 0.21 | 48.6 | 0.5 | 1.33 | 51.0* | 0.5
Nc1nc(N)nc(-c2ccc(Oc3ccccc3)cc2)n1 | -0.0273 | 33.5 | 0.7 | -0.39 | 51.3* | 0.5
Cc1cccc(C)c1OCC(=O)NNC(=O)Nc1ccc(Cl)cc1 | -1.64 | 41.9 | 0.6 | 1.18 | -13.6 | 1.1
CCCCOc1ccc(Cl)cc1Nc1nc(NCCO)nc(N2CCCC2)n1 | 0.329 | / | / | / | / | /
CC1(C)CC(=O)CC(C)(C)N1OC(=O)c1ccccn1 | -0.976 | 30.5 | 0.7 | 0.17 | 11.2 | 0.9
CC1CC(=O)c2cnc(Nc3cccc(C(F)(F)F)c3)nc2C1 (centres undefined) | -0.133 | 53.4* | 0.5 | -1.49 | 26.1 | 0.7
Cc1ccc(NS(=O)(=O)c2cccc(C(=O)OCC(=O)NCc3ccco3)c2)cc1 | -3.34 | 59.2* | 0.4 | 0.11 | 85.8* | 0.1
COc1ccccc1CC(=O)N1CCN(c2ccccn2)CC1 | 2 | 57.8* | 0.4 | 0.24 | -27.4 | 1.3
CCNS(=O)(=O)c1cc(Br)ccc1OC | 0.0902 | 29.5 | 0.7 | 2.49 | -75.7 | 1.8
COC(=O)c1sccc1NC(=O)CSc1ccccc1NS(=O)(=O)c1ccc(F)cc1 | -5.56* | 27.0 | 0.7 | -1.21 | 74.2* | 0.3
Cc1cccc(OCC(=O)N2CCN(C(=O)c3cccs3)CC2)c1 | -0.112 | 61.5* | 0.4 | 0.47 | 59.0* | 0.4
O=C(COc1cc(Cl)c(Cl)cc1Cl)NCCN1CCOCC1 | 0.488 | 64.6* | 0.4 | 2.86 | 5.7 | 0.9
CC(C)CC1NC(=O)N(CC(=O)N2CCN(S(=O)(=O)c3ccc4ccccc4c3)CC2)C1=O (centres undefined) | 0.116 | 10.6 | 0.9 | 0.7 | -7.2 | 1.1
O=C(CSc1n[nH]c(-c2ccccc2)n1)c1ccc(O)c(O)c1 | 0.232 | 64.0* | 0.4 | -0.67 | 55.7* | 0.4
COC(=O)c1sccc1NC(=O)CSc1nnnn1-c1ccccc1F | -0.183 | 3.5 | 1 | -1.04 | -113.5 | 2.1*
COc1ccc(C)cc1-n1nnnc1SCC1CCCO1 (centres undefined) | 0.471 | 98.3* | 0 | 0.84 | 55.3* | 0.4
C=CCn1c(C)cc(C(=O)CN2C(=O)NC3(CCCc4ccccc43)C2=O)c1C (centres undefined) | -0.824 | 44.5 | 0.6 | -0.03 | 81.8* | 0.2
CCn1cc(C(=O)NC2CCCCCC2)c2cc(OC)c(OC)cc2c1=O | 1.75 | 4.2 | 1 | -0.08 | 5.5 | 0.9
N#Cc1ccc(CSc2nnc(Cc3cccs3)n2Cc2ccco2)cc1 | -1.72 | 92.8* | 0.1 | 0.5 | 65.5* | 0.3
c1ccc(-n2ncc3c(N4CCN(c5ccccn5)CC4)nc(N4CCCCCC4)nc32)cc1 | -1.15 | 18.4 | 0.8 | 0.45 | 27.2 | 0.7
CCN(CC)CCOC(=O)/C=C/c1ccccc1OC | / | / | / | -0.12 | / | /
CCOC(=O)C1CCCN(C(=S)Nc2cc(C)cc(C)c2)C1 (centres undefined) | 0.429 | 70.3* | 0.3 | 0.38 | 12.9 | 0.9
CC(=O)c1cccc(NC(=O)N2CCCC2C(=O)Nc2cccc(C)c2C)c1 (centres undefined) | 0.379 | 89.8* | 0.1 | -0.02 | 87.8* | 0.1
SMILES | Cav32 inh | CYP2C19 inh | CYP2C19 activ | PTK2B oligo ant | CYP2C9 inh | CYP2C9 act
COc1cc(-c2nnc(SCC(=O)c3ccccc3)o2)cc(OC)c1OC | -0.636 | 36.9 | 0.6 | -0.29 | 10.8 | 0.9
CCNC(=O)CC(=O)Nc1ccccc1C(=O)O | -0.0472 | -4.6 | 1 | 0.87 | -2.2 | 1
Cc1ccc(-n2c(C)cc(C(=O)CSc3n[nH]c(N)n3)c2C)cc1 | -2.13 | 39.2 | 0.6 | -0.66 | 27.8 | 0.7
CC(OC(=O)c1snc(C(=O)NC2CCCCC2)c1N)C(=O)NC1CCCCC1 (centres undefined) | -0.7 | / | / | 1.35 | / | /
CC1(C)CC(=O)C=C(NCc2ccccc2)C1 | 0.73 | 33.9 | 0.7 | 0.38 | 3.4 | 1
O=C1CCCC2=C1C(c1cccs1)Nc1ccc3ncccc3c12 (centres undefined) | 1.51 | 94.6* | 0.1 | -0.25 | 94.5* | 0.1
Cc1ccc(NC(=O)CSc2nc(NS(=O)(=O)c3ccc(C)cc3)cc(=O)[nH]2)cc1 | -0.479 | 27.6 | 0.7 | 0.12 | 64.7* | 0.4
COc1ccc(S(=O)(=O)Nc2ccc(S(=O)(=O)N3CCCCC3)cc2)cc1C | -0.851 | 57.5* | 0.4 | -3.29* | 87.5* | 0.1
CCOC(=O)C(C(C)=O)C(c1ccc(OC)cc1)C(C(C)=O)C(=O)OCC (centres undefined) | 0.677 | -8.0 | 1.1 | -0.1 | -18.1 | 1.2
COc1ccc(S(=O)(=O)N2CCC(C(=O)Nc3ccc4c(c3)OCCO4)CC2)cc1OC | -0.187 | -5.0 | 1.1 | 0.24 | 31.7 | 0.7
Cc1ccc(C)c(C(=O)CSc2nnnn2C(C)C)c1 | -2 | 66.2* | 0.3 | -0.8 | 38.3 | 0.6
c1ccc(-c2onc3c2CCCC3)cc1 | 0.347 | 57.8* | 0.4 | 0.44 | -2.9 | 1
CCCCCCCCCCNC(=O)CCn1[nH]c(=O)c2ccccc2c1=O | -3.37 | / | / | -0.47 | / | /
CCS(=O)(=O)N1CCC(NC(=O)C2CCCCC2)CC1 | 1.1 | -10.7 | 1.1 | -0.32 | -6.2 | 1.1
O=C(c1cc(C2CC2)nc2ccc(Br)cc12)N1N=C(C(F)F)CC1(O)C(F)F (centres undefined) | -7.46* | / | / | -3.32* | / | /
COc1ccc(C)cc1S(=O)(=O)N(CC(=O)Nc1ccc2c(c1)OCCO2)Cc1ccccc1 | -4.44 | 100.3* | 0 | -1.59 | 98.4* | 0
COC(=O)c1ccc(CN2C(=O)c3ccccc3S2(=O)=O)cc1 | -1.26 | 83.9* | 0.2 | -1.09 | 59.8* | 0.4
O=C(NCc1cccnc1)C1c2ccccc2C(=O)N1C1CCCCCC1 (centres undefined) | / | 68.1* | 0.3 | 0.09 | 20.4 | 0.8
COc1cccc(SCc2noc(C(=O)NCC3CC3)c2C(=O)NCC2CC2)c1 | -0.775 | / | / | / | / | /
COc1ccc(C(=O)n2c(SC)nc3cc4c(cc32)OCCO4)cc1 | -3 | 24.0 | 0.8 | 1.96 | 53.6* | 0.5
Cn1c(CN2CCOCC2)c(C#N)c2ccccc21 | 0.373 | 88.2* | 0.1 | 0.61 | -78.7 | 1.8
Cc1cc(C)n2ncc(C(=O)Nc3ccc4c(c3)OCO4)c2n1 | -0.0311 | 36.8 | 0.6 | 0.24 | 74.5* | 0.3
